CYP2C9 inh – blocks human cytochrome P450 2C9; P11712; CYP2C9 Supersomes, luciferin-H conversion, luminescence; inhibition, % at 5 µM; 20% of 96,000 active;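 active = blocking of liver enzyme CYP2C9 beyond about 50% at 5 µM, limit read from the data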
CYP2C9 activ – increases human cytochrome P450 2C9 activity. 1.4% of 96,000 active. AID 1024. activation factor at 5 µM. P11712. recombinant CYP2C9, luciferin-H conversion, luminescence; stronger effect = higher value; factor 1 = untreated enzyme, 0 = blocked;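 active = activation factor of 2 or more for CYP2C9 at a 5 µM dose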
CYP2C19 inhib – human CYP2C19 inhibition. CYP2C19 Supersomes, luciferin-H EGE luminescence, 30 min. inhibition, % at 5 µM. 21% of 96,000 active;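 active = CYP2C19 inhibition above a set limit at 5 µM in the primary screen, cut at about 50% in these data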
sEH activator – soluble epoxide hydrolase (human) activation | 0.04% of 91,000 active | purified human sEH enzymatic activity, activator screen | activation, % at 2 µM | P34913; in the data active = activation above about 37%
Target sequence (P34913 whole entry, looked up): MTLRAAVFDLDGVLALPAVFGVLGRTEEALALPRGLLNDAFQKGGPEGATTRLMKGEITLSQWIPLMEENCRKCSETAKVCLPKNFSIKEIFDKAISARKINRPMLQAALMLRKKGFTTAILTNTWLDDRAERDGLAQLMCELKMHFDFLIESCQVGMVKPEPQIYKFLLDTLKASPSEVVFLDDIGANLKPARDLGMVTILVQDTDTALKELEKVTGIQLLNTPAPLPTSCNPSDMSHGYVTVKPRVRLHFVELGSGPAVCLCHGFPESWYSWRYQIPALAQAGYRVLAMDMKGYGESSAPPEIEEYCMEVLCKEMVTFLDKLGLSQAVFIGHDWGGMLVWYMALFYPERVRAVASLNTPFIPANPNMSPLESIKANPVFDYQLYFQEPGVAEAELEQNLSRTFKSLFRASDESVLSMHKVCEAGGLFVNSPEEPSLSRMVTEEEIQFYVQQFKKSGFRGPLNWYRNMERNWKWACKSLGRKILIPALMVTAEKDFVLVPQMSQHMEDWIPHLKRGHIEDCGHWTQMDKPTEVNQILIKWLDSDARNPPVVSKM
CYP2C19 act – activators of human cytochrome P450 2C19; recombinant CYP2C19, luciferin-H EGE luminescence; stronger effect = higher value; 0 = fully inhibited enzyme, 1 = untreated enzyme; activation factor at 5 µM; 96,000 tested, under 10 active; P33261;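 active = activation factor of at least 2 at 5 µM in the primary screen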
sEH inhibitor – soluble epoxide hydrolase (human) inhibition. recombinant human sEH enzymatic activity assay. inhibition, % at 2 µM. 0.34% of 91,000 active; in the data active = inhibition above about 80%
Numbers stand for hits; - = inactive; . = not tested or not shown. An excerpt weighted towards active compounds, which were near 27% of everything screened.

SMILES	CYP2C9 inh	CYP2C9 activ	CYP2C19 inhib	sEH activator	CYP2C19 act	sEH inhibitor
COc1ccccc1-c1noc(-c2ccncc2)n1	-	-	89	-	-	-
CCC(=O)Nc1cc(C(F)(F)F)ccc1N1CCOCC1	-	-	-	-	-	-
Cc1occc1C(=O)Nc1c(F)cc(F)cc1Br	-	-	-	-	-	-
O=C(CCC(=O)Nc1nnc(C2CCCCC2)s1)NCC1CCCO1 (centres undefined)	-	-	-	-	-	-
Cc1cccc(-c2nnc(-c3cccc(NC(=O)Cc4cccs4)c3)o2)c1	65	-	72	-	-	-
CCOC(=O)c1nnn(-c2nonc2N)c1CN1CCc2ccccc2C1	58	-	-	-	-	-
Cc1cc(C)c(S(=O)(=O)Nc2cccc3nsnc23)c(C)c1	83.4	-	-	.	-	.
CCOC(=O)c1nnn(-c2nonc2N)c1COc1c(C=O)cccc1OC	71	-	-	-	-	-
C=C(C)COc1ccc(-c2[nH]ncc2-c2ccccc2OC)c(O)c1	89	-	75	-	-	-
CCc1ccccc1NC(=O)CSc1nnc(-c2ccco2)n1N	-	-	55.8	-	-	-
O=C(Cc1cccs1)Nc1cccc(-c2nc3ccccc3o2)c1	67	-	-	-	-	-
Cc1c(C=O)cnn1CCC(=O)O	.	.	.	-	.	-
c1ccc2nc(-c3nc4ccccc4o3)ccc2c1	-	-	71	.	-	.
COc1ccc(-c2nnc(SCc3nc4ccccc4s3)n2C(C)C)cc1	-	-	93	-	-	-
C=CCc1ccc(OCCOCCNCCCC)c(OC)c1	-	-	-	-	-	-
CC(O)c1n(C)c(Cl)c[n+]1C (centres undefined)	-	-	-	-	-	-
N#Cc1cc(-c2ccccc2)c[nH]c1=O	-	-	-	-	-	-
Cc1cc(N2C(=O)CCC2=O)ccc1NC(=O)c1cccs1	-	-	-	-	-	-
NC1=NS(=O)(=O)NC1c1cccc(Cl)c1 (centres undefined)	-	-	-	-	-	-
Cc1ccc(CNC(=O)CSc2nc3n[nH]c(C)c3c(=N)n2-c2cccc(C)c2)cc1	54	-	66	-	-	-
CCCCCc1nc2ccccc2c(=O)n1N	-	-	60	-	-	-
O=C1CCCC2=C1C(c1ccco1)Nc1ccc3ccccc3c12 (centres undefined)	-	-	-	-	-	-
COc1cc(NC(=O)c2ncn[nH]2)cc(OC)c1OC	.	.	.	-	.	-
O=C(CN(C(=O)CSc1nc2ccccc2o1)c1cccc(F)c1)NC1CCCCC1	63	-	74	-	-	-
COc1ccc(CCNC(=O)c2sc(=S)n(C)c2N)cc1	60.5	-	-	-	-	-
SMILES	CYP2C9 inh	CYP2C9 activ	CYP2C19 inhib	sEH activator	CYP2C19 act	sEH inhibitor
N#C/C(=C\c1ccc(Cl)cc1)c1nc2ncccc2[nH]1	61	-	-	-	-	-
CCCCCCn1c(CN2CCN(C(=O)OCC)CC2)nc2c1c(=O)n(C)c(=O)n2C	.	.	.	-	.	-
Cc1cc(C)n(C(=O)c2ccc(C)c(S(=O)(=O)N3CCCC3)c2)n1	55	-	73	-	-	-
CCCC(C)NCC(=O)Nc1ccccc1-c1ccccc1 (centres undefined)	-	-	65	-	-	-
CN(C)c1cc[n+](Cc2c(Cl)cccc2Cl)cc1	.	.	.	-	.	-
O=C(NCc1cccnc1)c1cc(-c2cccs2)on1	-	-	-	-	-	-
O=C(CCN1CCCCC1)NCC1OCCc2ccccc21 (centres undefined)	-	-	86	-	-	-
c1ccc(-n2cnc3cc(NCc4ccccn4)ccc32)cc1	74	-	85	-	-	-
COC(=O)c1c(C(=O)OC)c2oc3ccccc3n2c1Cl	-	-	-	-	-	-
O=S(=O)(NCC1CCCO1)c1ccc(Br)s1 (centres undefined)	-	-	71	-	-	-
COc1ccc(-c2cc(C(=O)N/N=C/c3ccc(OC)c(COCC(F)(F)C(F)F)c3)c3ccccc3n2)c(OC)c1	88	-	79	-	-	-
CC(C)C(=O)N1CCN(c2c(Cl)cccc2[N+](=O)[O-])CC1	-	-	-	-	-	-
O=C1N/C(=N\N=C\c2ccc3ncccc3c2)SC1Cc1ccc(SC(F)F)cc1 (centres undefined)	-	-	-	-	-	-
CCOC(=O)/C=C1\SCC(=O)N1Cc1nnc(-c2ccccc2Br)o1	72	-	76	-	-	-
CCOC(=O)NC(Nc1ncccn1)(C(F)(F)F)C(F)(F)F	-	-	-	-	-	-
Cn1c(=O)c2c(nc(N3CCN(Cc4ccccc4)CC3)n2CCSc2ncccn2)n(C)c1=O	-	-	-	.	-	.
CCOC(=O)CSc1n[nH]c(-c2ccco2)n1	-	-	-	-	-	-
COc1ccc(CCNC(=O)c2cnn3c(C(F)F)cc(C)nc23)cc1OC	-	-	52.1	.	-	.
Cc1ccccc1C(=O)Nc1cccc(NC(=O)Cn2cnc3c(=O)n(C)c(=O)n(C)c32)c1	58.8	-	-	-	-	-
Cc1ccc(C(=O)Nc2cc(Cl)ccc2N2CCCCC2)s1	-	-	-	-	-	-
Cc1cc(N2CCN(c3ccccc3)CC2)nc(-c2ccccc2)n1	-	-	86	-	-	-
Cc1ccc(-c2noc(CCC(=O)NCC3CCN(Cc4cccc(C)c4)CC3)n2)cc1	-	-	-	-	-	-
O=C(NCc1cccs1)C1CCC(CNS(=O)(=O)c2cccc3nsnc23)CC1 (centres undefined)	-	-	-	-	-	-
CCc1ccc(NC(=O)CN(c2cccc(C)c2)S(C)(=O)=O)cc1	-	-	-	-	-	-
Cc1cc(C)n(C(=O)Cc2cn3ccsc3n2)n1	-	-	-	-	-	-
Cc1nnsc1NC(=O)OCc1ccccc1Cl	-	-	76	-	-	-
CC(NC(=O)c1cccc(F)c1)C(c1cccs1)N1CCN(C)CC1 (centres undefined)	-	-	-	-	-	-
Cc1ccc(NC(=O)CSc2nnc(-c3ccco3)c(-c3ccco3)n2)cc1	95.2	-	98.0	-	-	-
COc1ccc(S(=O)(=O)NCCSC(C)(C)C)cc1	-	-	95.9	-	-	-
C/C(CC(C)(C)C1CCCCC1)=N\NC(N)=S	-	-	93.1	-	-	-

Bioassay records from PubChem BioAssay.
